Compound activity: PubChem BioAssay, National Center for Advancing Translational Sciences (NCATS)
A selection: hits, their analogues and other compounds. The true share with any hit is near 0.95%.
FBPA Giardia inh – qHTS Assay for Inhibitors of Fructose-1,6-bisphosphate Aldolase from Giardia Lamblia; A8B2U2; purified Giardia FBPA; Potency, µM (titrated, usually from 59.6 µM), without a hit: at the top dose activity, negative = inhibition, actives largely listed as inhibitors; 290,000 tested, 0.71% active; AID 2451, 2010; further: nearly all actives have a fitted effect of over 55% in size
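Giardia FBPA (40 nM reagent) was preincubated 10 min at RT with compound (up to 57.5 uM final), then substrate plus GAPDH/TPI/NAD/arsenate coupling system with diaphorase/resazurin was added; resorufin fluorescence (525/598 nm) was read after 20 min.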
TbPYK inhibitor – qHTS of Trypanosoma Brucei Inhibitors | Potency, µM (titrated, usually from 76.8 µM), for inactives: at the highest dose activity, negative = inhibition, usual class: inhibitors | 410,000 tested, 0.12% active | pyruvate kinase (Trypanosoma brucei), Q57TT1 | TbPYK enzyme, Kinase-Glo Plus ATP luminescence, 45 min; further: nearly all actives have a fitted effect of over 50% in size
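T. brucei PYK with substrate was exposed to pin-transferred compounds across a concentration series, then started with 130 uM ADP (final). After 45 min at room temperature, Kinase-Glo Plus luminescence was read, normalized and curve-fitted.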
RE007 growth inh – qHTS Assay for Inhibitors of the HIV-1 protein Vpr. 360,000 tested, 0.21% active. S. pombe RE007 Vpr strain, BacTiter-Glo ATP luminescence, 24 h. Potency, µM (series often up to 92.2 µM), for the others: at the top dose activity change, negative = less growth, actives largely listed as inhibitors; active means well fitted falling curve with a large enough effect; inconclusive means small, poorly fitted or top-dose-only effect; inactive means no such curve, though single readings can be large or run the other way; further: nearly all actives have a fitted effect of over 50% in size
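Fission yeast RE007 carrying one integrated HIV-1 vpr copy, seeded at OD 0.01 in PMG+AL medium with 23 nL pinned compound. Grown 24 h at 30 degrees; viability read by BacTiter-Glo luminescence after 5 min.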
LmPK inhibitor – qHTS Assay for Inhibitors of Leishmania Mexicana Pyruvate Kinase (LmPK); Q27686; AID 1721, 2009; 290,000 tested, 0.37% active; purified LmPK, Kinase-Glo ATP luminescence, 1 h; Potency, µM (highest dose often 57.5 µM), inactives show at the highest dose activity change, negative = inhibition, usual class: inhibitors
Target sequence (Q27686 whole entry, looked up): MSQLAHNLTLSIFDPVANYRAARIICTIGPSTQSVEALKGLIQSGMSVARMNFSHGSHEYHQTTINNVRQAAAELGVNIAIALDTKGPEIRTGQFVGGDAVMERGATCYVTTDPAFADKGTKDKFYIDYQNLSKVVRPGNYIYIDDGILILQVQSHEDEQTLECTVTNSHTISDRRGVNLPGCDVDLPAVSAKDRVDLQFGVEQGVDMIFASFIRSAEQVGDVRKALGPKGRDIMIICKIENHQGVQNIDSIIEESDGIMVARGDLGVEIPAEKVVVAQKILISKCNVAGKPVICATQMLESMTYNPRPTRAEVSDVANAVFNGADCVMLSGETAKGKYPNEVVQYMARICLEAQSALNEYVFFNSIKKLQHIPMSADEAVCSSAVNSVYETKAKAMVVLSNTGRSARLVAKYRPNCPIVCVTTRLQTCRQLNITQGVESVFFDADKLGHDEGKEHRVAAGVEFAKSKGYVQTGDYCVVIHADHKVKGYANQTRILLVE
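In 50 mM imidazole pH 7.2 with 7 mM MgCl2, LmPK (0.1 nM) turned over PEP (0.5 mM) and ADP (0.1 mM) for 1 h at room temperature. Luciferase read-out of ATP.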
* hit, by the source's call; ? = inconclusive; . = not tested or not shown; [ ] = dose if it differs, or a comment. Unless noted, the call rests on the fitted dose curve; in most records, active means well fitted curve in the direction sought with a large enough effect; inconclusive means small, poorly fitted or top-dose-only effect, or another doubt; inactive means no such curve, though single readings can be large; an effect the other way counts as inactive or inconclusive. On the % scale 0 is the no-effect control and ±100 the full control effect; potency means the concentration at half of the fitted maximal effect.

SMILES	FBPA Giardia inh	TbPYK inhibitor	RE007 growth inh	LmPK inhibitor
Cc1nn(-c2ccccc2)c2c1N(CCCC(=O)NCc1ccc(OC(C)C)cc1)C(=O)CS2	.	-0.6%	.	.
CN(C)c1ncc(C2=C(Cl)C(=O)C(N3CCCC3)=C(Cl)C2=O)s1	.	?	-8.7%	.
O=C(Nc1cccc(F)c1)N1CCCC2(CCN(C(=O)c3ccncc3)CC2)C1	4.5%	-4.9%	.	.
COc1ccc(-c2nc3cnc(OC)nc3n(-c3ccc(OC)cc3)c2=O)cc1	0.7%	.	.	.
Nc1c(C(=O)N2CCOCC2)sc2nc(N3CCOCC3)c3c(c12)CCCC3	-5.5%	15.8µM*	9.6%	-26.5%
C[C@@H]1NC(=O)C/C=C\[C@@H](C)[C@@H]2C=C[C@H](O)[C@@H](COC(=O)[C@H](C)NC(=O)C/C=C\[C@@H](C)[C@@H]3C=C[C@H](O)[C@@H](COC1=O)O3)O2	-0.6%[12.9 µM]	.	.	.
CCOC(=O)C1=C(C)N(c2ccccc2)C(=O)/C1=C\c1ccc(O)c(OC)c1	17.7µM*	-15.2%	-9.1%	?
O=C1CCC(c2ccccc2)c2ccccc21 (stereo unspecified)	.	4.3%	7.2%	.
S=C(S)N1CCCC1	12.6µM*	-13.7%	-4.8%	.
COC(=O)c1cc(-c2ccc(C)cc2)c2c(=O)n(C)c(=O)n(C)c2n1	.	1.9%	.	.
O=C(CN1CCN(S(=O)(=O)c2cc(Cl)ccc2Cl)CC1)Nc1cccc(F)c1	.	0.1%	.	.
O=C(CS(=O)c1ccc(C(F)(F)F)cc1[N+](=O)[O-])Oc1ccccc1 (stereo unspecified)	?	-2.3%	44.7µM*	10.1%
COC(=O)c1ccc2[nH]c(C3(O)CCCCC3)c(C)c2c1	.	3.0%	-0.9%	.
CCCCc1c(-c2cccc(Cl)c2)ncn1CCc1ccccc1OC	.	7.8%	44.7µM*	.
CCCCCCCCCCOCCC(=O)O	2.3%	.	.	.
COc1cccc(-c2cn3nc(C)c(C)nc3n2)c1	-0.1%	-27.9%	?	12.6µM*
CCCCCC(O)CCc1n[nH]c(=S)n1-c1ccccc1 (stereo unspecified)	-1.9%	4.47µM*	-0.2%	?
Fc1ccc(-c2nnc(NC3=NCCCCC3)o2)cc1	-7.1%	?	?	15.8µM*
CC1(c2ccc([N+](=O)[O-])cc2)Nc2ccccc2S1 (stereo unspecified)	-7.1%	-16.9%	39.8µM*	2.3%
C=CCOC(=O)N[C@H](/C(C(=O)OC)=C(\C)NCc1ccccc1)c1cccc(OC)c1	-2.2%	.	.	.
OC[C@H]1O[C@@H](n2cnc3c2NC=NC[C@H]3O)C[C@@H]1O	.	-15.8%	.	.
COc1ccc(-c2nc(SCC(=O)NC(C)CCc3ccccc3)n[nH]2)cc1 (stereo unspecified)	.	0.7%	.	.
CC1(C(=O)O)CCC2(C)CCC3(C)C(=CC(=O)[C@@H]4C5(C)CC[C@H](O[C@H]6O[C@H](C(=O)O)C(O)C(O)[C@H]6O[C@@H]6O[C@H](C(=O)O)C(O)C(O)C6O)C(C)(C)[C@@H]5CCC43C)[C@@H]2C1 (stereo partly specified)	.	8.6%	.	.
Cc1ccc(CCNC(=O)CCCn2nc(C)c3c(C)n(-c4ccccc4)nc3c2=O)cc1	.	-6.1%	.	.
CC(=O)O[C@H]1C[C@@H]2CC[C@@H]3[C@H](CC[C@]4(C)[C@H](OC(C)=O)[C@@H](N5CC[N+](C)(C)CC5)C[C@@H]34)[C@@]2(C)C[C@@H]1N1CC[N+](C)(C)CC1	.	-8.2%	.	.
SMILES	FBPA Giardia inh	TbPYK inhibitor	RE007 growth inh	LmPK inhibitor
CCC(c1nnnn1-c1ccc(OC)cc1)N1CCC(n2c(=O)[nH]c3ccccc32)CC1 (stereo unspecified)	.	-3.5%	5.8%	.
CC(=O)Nc1ccc(S(=O)(=O)Nc2cc(C)on2)cc1	.	3.1%	.	.
O=C1CC(N2CCC(c3nc4ccccc4o3)CC2)C(=O)N1c1cc(Cl)cc(Cl)c1 (stereo unspecified)	-5.1%	-13.8%	28.2µM*	17.4%
CCN(CC(=O)Nc1ccc(OC)cc1)C(=O)c1ccc2c(c1)NC(=O)C(C)S2 (stereo unspecified)	.	28.2µM*	27.0%	.
COc1cccc(OC)c1C(=O)NC(C)C12CC3CC(CC(C3)C1)C2 (stereo unspecified)	3.6%	-0.9%	10µM*	-2.6%
O=C(Nc1ccccc1)N1CC[C@@]2(CCCN(C(=O)c3cccc(F)c3)C2)C1	-0.4%	-6.6%	.	.
CCCNc1nc(C#N)nc(Nc2ccccc2)n1	2.6%	.	.	.
COc1ccc(-c2c3c([nH]c(=S)c2C#N)CCC3)cc1	?	12.6µM*	9.5%	5.2%
COc1cc(/C=C2/C(=O)CNC2=O)ccc1O	-28.4%	?	-3.6%	-3.6%
c1ccc(-c2nnc(-c3ccco3)o2)cc1	2.3%	-5.6%	0.0%	?
COc1cc(/C=N/Nc2nncn2N)ccc1OCc1c(C)no[n+]1[O-]	5µM*	2.2%	-16.0%	0.0%
Cc1ccc(NC(=O)c2ccc(CN3CCN(C)CC3)cc2)cc1Nc1nc(-c2cccnc2)cs1	.	0.0%	.	.
COc1ccccc1OC1=NS(=O)(=O)c2ccccc21	24.5%	-0.2%	16.9%	12.6µM*
COc1cc(C=C2C(=O)C=CC2=O)ccc1O	.	3.55µM*	2µM*	.
CCCOc1ccc(Oc2nc(NC)nc(N3CCOCC3)n2)nn1	.	-6.4%	.	.
COc1cc(C(=O)N2CCN(CCc3ccccn3)CC2)cc(OC)c1OC	.	-5.3%	.	.
c1coc(-c2nnc(-c3ccco3)nn2)c1	.	-22.9%	14.1µM*	?
Cc1ccccc1C(=O)N1CCC(C(=O)N2CCN(c3ncccn3)CC2)CC1	.	-0.2%	8.7%	.
CC(C)[C@@H](OCc1ccccc1)[C@H](C)CO/N=C1/[C@H]2OC2[C@@H](O)[C@H]2[C@H]1CCn1c(=O)n(-c3ccccc3)c(=O)n12 (stereo partly specified)	-0.2%[12.9 µM]	.	.	.
CC(C)(C)CNc1nc(C#N)nc(Nc2ccccc2)n1	-6.0%	.	.	.
O=C(/C=C/c1ccc(Cl)cc1)N1CCC(c2nc3ccccc3o2)CC1	.	-3.3%	.	.
C=CCn1c(-c2cccc(S(=O)(=O)N3CCOCC3)c2)n[nH]c1=S	.	?	-10.9%	.
Cc1ccc(-c2cc3nc(C)cc(NCc4ccco4)n3n2)cc1	-17.9%	0.8%	?	28.2µM*
COc1ccc(C2=Nn3c(nnc3-c3ccccc3C)SC2)cc1	2.5%	.	.	.
O=C(/C=C/c1cccc(Cl)c1)c1ccc([N+](=O)[O-])o1	.	-11.6%	11.2µM*	.
O=Nc1c(-c2ccccc2)cc2ccccn12	-28.7%	-1.6%	12.6µM*	-5.8%
O=c1oc2ccccc2cc1-c1nc2c(s1)CCc1ccccc1-2	7.92µM*	-15.9%	-19.3%	7.7%
CC12CC3CC(C)(C1)CC(C(=O)NC1=NCCS1)(C3)C2	0.0%	-8.1%	5.62µM*	2.8%
N#CC1C(=O)c2ccccc2C1c1ccccc1 (stereo unspecified)	.	-25.2%	8.91µM*	.
COc1cc(/C=C/C(=O)c2ccc([N+](=O)[O-])o2)ccc1O	.	-4.9%	12.6µM*	.
